Screening results deposited in PubChem by National Center for Advancing Translational Sciences (NCATS).
Sampled rows, rich in hits. Any-hit rate of the full collection: about 3.4%.
RE007 growth inh – less growth of the S. pombe RE007 Vpr strain. S. pombe RE007 Vpr strain, BacTiter-Glo ATP luminescence, 24 h. Potency, µM (top dose mostly 92.2 µM), inactives show top-dose activity change, negative = less growth, hits mostly inhibitors. 360,000 compounds, 0.21% hits. AID 651644; active means well fitted falling curve with a large enough effect; inconclusive means small, poorly fitted or top-dose-only effect; inactive means no such curve, though single readings can be large or run the other way; further: nearly all actives have a fitted effect of over 50% in size
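Fission yeast strain RE007, carrying one chromosomally integrated HIV-1 vpr copy, was seeded at OD 0.01 in PMG+AL medium with 23 nL pinned compound. After 24 h at 30 °C and 99% humidity, viability was read by BacTiter-Glo luminescence.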
Giardia FBPA inh – Giardia lamblia aldolase inhibition; 290,000 compounds, 0.71% hits; AID 2451; Potency, µM (doses to about 59.6 µM), for inactives: top-dose activity, negative = inhibition, actives largely listed as inhibitors; A8B2U2; purified Giardia FBPA; further: nearly all actives have a fitted effect of over 55% in size
Target sequence (A8B2U2 whole entry, looked up): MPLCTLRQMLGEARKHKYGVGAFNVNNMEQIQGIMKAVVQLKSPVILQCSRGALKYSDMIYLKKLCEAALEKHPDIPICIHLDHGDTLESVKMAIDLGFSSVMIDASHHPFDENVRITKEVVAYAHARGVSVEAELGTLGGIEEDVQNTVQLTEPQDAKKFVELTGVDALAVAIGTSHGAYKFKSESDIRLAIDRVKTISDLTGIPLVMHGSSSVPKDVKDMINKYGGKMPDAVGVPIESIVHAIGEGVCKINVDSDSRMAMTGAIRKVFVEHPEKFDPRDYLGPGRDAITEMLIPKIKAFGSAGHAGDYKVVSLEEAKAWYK
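Giardia FBPA (40 nM reagent) was preincubated 10 min at RT with compound (up to 57.5 uM final), then substrate plus GAPDH/TPI/NAD/arsenate coupling system with diaphorase/resazurin was added; resorufin fluorescence (525/598 nm) was read after 20 min.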
Sm TGR block – inhibitors of Schistosoma mansoni thioredoxin glutathione reductase; purified TGR, DTNB reduction, TNB absorbance 405 nm; Potency, µM (highest dose often 114 µM), without a hit: top-dose activity change, negative = inhibition, actives largely listed as inhibitors; 360,000 compounds, 3% hits; AID 485364; further: nearly all actives have a fitted effect of over 60% in size
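Kinetic colorimetric format: TGR-catalysed, NADPH-driven DTNB reduction monitored via TNB absorbance. Enzyme dispensed at 20 nM; compound exposure 15 min at room temperature before reaction start.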
AmpC detergent – blocks E. coli AmpC beta-lactamase in detergent assay; Potency, µM (doses to about 114 µM), for the others: at the highest dose activity change, negative = inhibition, most hits filed as inhibitors; AmpC hydrolysis of nitrocefin, absorbance 480 nm, 0.01% Triton; AID 485294; 370,000 compounds, 0.041% hits;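 further: 0% = no-compound wells and -100% = no-enzyme wells; nearly all actives have a fitted effect of over 25% in size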
Target sequence (P00811 whole entry, looked up): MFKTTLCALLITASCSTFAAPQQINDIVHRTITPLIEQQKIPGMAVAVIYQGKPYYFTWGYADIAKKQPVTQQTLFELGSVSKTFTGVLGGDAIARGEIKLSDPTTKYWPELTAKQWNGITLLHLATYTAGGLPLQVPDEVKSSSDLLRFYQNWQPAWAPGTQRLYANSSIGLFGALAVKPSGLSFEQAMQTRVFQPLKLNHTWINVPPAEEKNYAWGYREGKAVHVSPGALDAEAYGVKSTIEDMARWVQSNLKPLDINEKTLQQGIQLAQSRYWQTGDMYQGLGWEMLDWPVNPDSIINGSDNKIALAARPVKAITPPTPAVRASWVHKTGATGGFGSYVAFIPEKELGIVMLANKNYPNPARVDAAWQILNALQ
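AmpC (5.3 nM in the dispensed reagent) in 20 mM phosphate pH 7.0 with 0.01% (detergent screen) or 0.0001% Triton X-100 was preincubated with compounds for 15 min at room temperature. Nitrocefin was then added from an 800 uM solution, and hydrolysis was followed at 480 nm.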
AmpC inh no detg – AmpC beta-lactamase inhibition without detergent; P00811; AmpC nitrocefin hydrolysis, absorbance 480 nm, 0.0001% Triton; Potency, µM (highest dose often 57.1 µM), inactives show top-dose activity change, negative = inhibition, usual class: inhibitors; 330,000 compounds, 0.52% hits;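 further: plate controls were no compound for no effect and no enzyme for full effect; nearly all actives have a fitted effect of over 20% in size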
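20 mM phosphate pH 7.0 + 0.01% (detergent screen) or 0.0001% Triton X-100; 5.3 nM AmpC reagent; cpd preinc 15 min RT; nitrocefin (800 uM stock) to start; A480 q20 s × 4 min; Activity was normalised to no-enzyme and no-compound control wells.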
Starred values were filed as active, the others as inactive; ? = inconclusive; / = no result given; [ ] = dose if it differs, or a comment. Unless noted, the call rests on the fitted dose curve; in most records, active means well fitted curve in the direction sought with a large enough effect; inconclusive means small, poorly fitted or top-dose-only effect, or another doubt; inactive means no such curve, though single readings can be large; an effect the other way counts as inactive or inconclusive. Unless noted, on the % scale 0 is the no-effect control and ±100 the full control effect; potency means the concentration at half of the fitted maximal effect.

SMILES	RE007 growth inh	Giardia FBPA inh	Sm TGR block	AmpC detergent	AmpC inh no detg
Cc1cc(=O)oc2cc(NC(=S)NCc3cccnc3)ccc12	4.5%	-0.8%	39.8µM*	1.6%	-35.0%
CCc1ccc(-c2cn3c(n2)sc2cc(C(=O)NCC(C)c4ccccc4)ccc23)cc1 (centres undefined)	/	/	-2.8%	0.6%	/
CC1CCN(Cc2nnnn2CCCC(=O)NC(c2ccccn2)C(F)(F)F)CC1 (centres undefined)	3.8%	/	-20.2%	1.9%	38.1%
CCOC(=O)c1cccc(NC(=O)Cn2c(CC(=O)NC)nc3ccccc32)c1	2.7%	8.3%	3.8%	-9.6%	26.5%
COc1cccc(/C=C2/CCC(CN(C)C)C2=O)c1 (centres undefined)	8.91µM*	/	/	/	/
Cc1c([N+](=O)[O-])cc(C(=O)Oc2ccc(Br)cc2C(=S)N2CCCCC2)cc1[N+](=O)[O-]	1.3%	-2.3%	-28.3%	-3.6%	-28.5%
CCN1C(=O)c2cccc3c(S(=O)(=O)NCc4cccnc4)ccc1c23	8.0%	2.7%	-12.6%	-13.8%	-14.1%
COc1ncc2nc(CCc3ccccc3)c(=O)n(-c3ccccc3)c2n1	/	0.1%	/	/	/
Cc1cc(C)c(NC(=O)c2cccc(NC(=O)c3ccco3)c2)c(C)c1	-8.9%	4.2%	-8.5%	-1.7%	-32.4%
CC(C)(C)NC(=S)NNC(=O)c1ccc2ncccc2c1	12.2%	-1.4%	-5.6%	-0.8%	-30.0%
CC(C)CN(CC(C)C)C(=O)Nc1ccc(F)cc1F	?	8.9%	13.1%	-2.8%	1.6%
Cc1cc(NC(=O)CCl)on1	22.3%	-18.7%	15.8µM*	2.6%	-17.8%
O=C(CCN1CCCCC1)c1ccc2c(c1)OCO2	7.94µM*	-0.8%	0.282µM*	-0.3%	-34.5%
CCCn1nc([N+](=O)[O-])c(C(C#N)c2nc3ccccc3o2)c(Cl)c1=O (centres undefined)	-12.4%	1.4%	2.24µM*	-0.3%	-43.1%
COc1ccc(Cc2nc(-c3ccc(-n4cccc4)cc3)no2)cc1	-4.9%	3.5%	-2.3%	-9.2%	-19.6%
O=C1N=c2ccc(Br)cc2=C1c1sc(=S)n(NS(=O)(=O)c2ccccc2)c1O	-16.7%	-13.6%	11.2µM*	2.7%	-58.1%
CCn1c(SCC(=O)c2ccc(F)cc2)nnc1-c1ccoc1C	-0.7%	-6.5%	39.8µM*	?	-3.7%
COc1ccc(CCNC(=O)C2CCCN(c3nc4ccccc4s3)C2)cc1OC (centres undefined)	8.7%	18.4%	-7.5%	-12.9%	119.1%
Cc1ccc(N(CC(=O)NCCSCc2ccco2)S(=O)(=O)c2ccc(C)cc2)cc1	-18.8%	-0.9%	1.4%	-0.4%	-42.5%
CC(C)(C)OC(=O)CC[C@@H](C(=O)N1CCN(C(=O)OC(C)(C)C)CC1)n1cc(C(Cc2ccc(O)cc2)NC(=O)OC(C)(C)C)nn1 (some centres undefined)	5.4%	-4.7%	-14.2%	-2.5%	154.8%
CC(C)(C)N1CSC(=S)N(Cc2ccccc2)C1	0.3%	-7.4%	?	1.4%	-10.2%
O=S(=O)(Oc1ccccc1/C=N/n1cnnc1)c1ccccc1	28.2%	19.9µM*	/	-0.2%	0.0%
COc1ccccc1OCC(=O)NCC(c1ccc(Cl)cc1)N1CCOCC1 (centres undefined)	/	/	0.9%	-3.0%	/
C#CCNC(=O)C1=C[C@H](c2ccc(C(F)(F)F)cc2)C[C@H](OCc2ccc(CO)cc2)O1	-8.5%	?	39.8µM*	-2.3%	99.1%
COc1ccc(OC)c(-c2csc(NC(=O)c3ccc(OCC4CCCO4)cc3)n2)c1 (centres undefined)	-5.7%	-5.1%	-6.6%	-9.9%	41.1%
SMILES	RE007 growth inh	Giardia FBPA inh	Sm TGR block	AmpC detergent	AmpC inh no detg
COCCn1cc(C(=O)NCc2ccco2)c2c3ccccc3n(C)c2c1=O	3.9%	0.7%	-21.7%	0.5%	1.9%
Cc1ccc(C)n1-c1ccc(C(=O)O)cc1	/	-27.2%	17.8µM*	4.1%	-23.0%
Cc1cc(C)cc(OCCOc2cccc(C=C3C(=O)NC(=O)NC3=O)c2)c1	-7.2%	-8.0%	31.6µM*	0.5%	-28.4%
CCOC(=O)C1CCN(C(c2ccccc2OC)c2c(O)cc(C)n(CCOC)c2=O)CC1 (centres undefined)	/	/	7.08µM*	2.0%	/
COc1ccc2[nH]c(=O)c(CNc3ccc(C)cc3C)cc2c1	-12.3%	?	12.6µM*	-0.1%	-21.5%
O=C(O)/C=C/C(=O)c1ccc(O)cc1	9.7%	-1.9%	3.16µM*	2.0%	-1.2%
Cc1ccnc(SCC(=O)N2CCC(C(N)=O)CC2)n1	1.2%	3.9%	3.6%	-15.1%	-20.0%
COc1ccc(S(=O)(=O)Cc2ccc(C(=O)NCc3ccco3)o2)cc1	-4.5%	-0.2%	39.8µM*	?	-7.2%
Cc1cccc(N/N=C/c2ccc(C)s2)c1	5.6%	-2.2%	-14.5%	2.5%	-40.4%
CC1(C)CC(=O)C(C(c2ccc(F)cc2)C2C(=O)CC(C)(C)CC2=O)C(=O)C1	-4.9%	-0.4%	44.7µM*	-2.7%	-9.7%
CC(=O)Nc1ccn(C2CC3OCC(NC(=O)C(NC(=O)OC(C)(C)C)C(C)OCc4ccccc4)C3O2)c(=O)n1 (centres undefined)	/	3.7%	/	/	/
Cc1ccc(C)n1-c1ccc(C(=O)N2CCOCC2)cc1	-3.5%	-11.0%	8.91µM*	-0.5%	78.7%
COc1ccc(N(CC(=O)NCCSCc2ccco2)S(=O)(=O)c2ccccc2)cc1Cl	7.0%	8.7%	17.8µM*	4.4%	-18.0%
Cc1cc(N2C(=O)CC(N3CCN(C(c4ccccc4)c4ccccc4)CC3)C2=O)no1 (centres undefined)	-25.6%	-1.1%	44.7µM*	-15.5%	80.8%
O=C(O)CC1C(=O)NCCN1C/C=C/c1ccccc1 (centres undefined)	6.5%	-7.6%	39.8µM*	?	-2.3%
COc1ccc(OC)c(NC(=O)NC2CCCCCCC2)c1	12.9%	/	-24.5%	-6.5%	-34.6%
O=C(Cn1ncn2c(cc3ccccc32)c1=O)NCc1ccco1	1.0%	-5.9%	31.6µM*	-4.1%	16.3%
O=C(N/N=C/c1ccccn1)c1cc(-c2cccc3ccccc23)n[nH]1	4.3%	-4.2%	-7.8%	-20.2%	-37.7%
CCC(C)N(CCNC(=O)c1ccc(NC2=NC3CS(=O)(=O)CC3S2)cc1)Cc1ccco1 (centres undefined)	-0.7%	5.3%	-20.1%	5.2%	8.2%
COc1ccc2[nH]cc(C(=O)CN(C)CCc3ccc(OC)c(OC)c3)c2c1	-6.0%	-15.9%	12.6µM*	-15.7%	-43.8%
CC1=C(C)C(OCCBr)N(c2cc(O)c(Cl)cc2F)C1=O (centres undefined)	7.4%	3.2%	28.2µM*	3.1%	-18.0%
COc1ccccc1C1C2=C(CCCC2=O)N(CC(=O)O)C2=C1C(=O)CCC2	10.4%	0.8%	?	-1.2%	-2.7%
CCCCn1c(SCC(=O)OCC)nnc1-c1ccoc1C	0.8%	2.3%	8.1%	2.2%	29.3%
Nc1ncnc2c1ccn2[C@H]1CN(Cc2ccc3c(c2)OCO3)C[C@@H](CO)O1	-12.7%	/	/	/	/
